Laboratory results as given in the supplement of paper PMC12067093, “Discovery and optimisation of a covalent ligand for TRIM25 and its application to targeted protein ubiquitination” (Chemical Science, 2025).
About 21,000 targets were measured; listed, in parts, are those with the largest changes and a random draw of the rest.

Compound: Cc1cc(ccc1-c1ccccc1)C(=O)N1CCCN(CC1)C(=O)CCl [compound 10]
Test: probe-labelled cysteine peptide fold change vs DMSO (competition) (log2 fold change); higher = less target engagement (more negative = stronger competition)
Conditions: THP-1, incubation time: 4 h
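Note: competitive profiling in live THP-1 cells: cysteine peptides tagged with an iodoacetamide desthiobiotin (IA-DTB) probe, intensity after compound treatment relative to DMSO-treated cells.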

UniProt O60879, sequence (O60879 whole entry, looked up): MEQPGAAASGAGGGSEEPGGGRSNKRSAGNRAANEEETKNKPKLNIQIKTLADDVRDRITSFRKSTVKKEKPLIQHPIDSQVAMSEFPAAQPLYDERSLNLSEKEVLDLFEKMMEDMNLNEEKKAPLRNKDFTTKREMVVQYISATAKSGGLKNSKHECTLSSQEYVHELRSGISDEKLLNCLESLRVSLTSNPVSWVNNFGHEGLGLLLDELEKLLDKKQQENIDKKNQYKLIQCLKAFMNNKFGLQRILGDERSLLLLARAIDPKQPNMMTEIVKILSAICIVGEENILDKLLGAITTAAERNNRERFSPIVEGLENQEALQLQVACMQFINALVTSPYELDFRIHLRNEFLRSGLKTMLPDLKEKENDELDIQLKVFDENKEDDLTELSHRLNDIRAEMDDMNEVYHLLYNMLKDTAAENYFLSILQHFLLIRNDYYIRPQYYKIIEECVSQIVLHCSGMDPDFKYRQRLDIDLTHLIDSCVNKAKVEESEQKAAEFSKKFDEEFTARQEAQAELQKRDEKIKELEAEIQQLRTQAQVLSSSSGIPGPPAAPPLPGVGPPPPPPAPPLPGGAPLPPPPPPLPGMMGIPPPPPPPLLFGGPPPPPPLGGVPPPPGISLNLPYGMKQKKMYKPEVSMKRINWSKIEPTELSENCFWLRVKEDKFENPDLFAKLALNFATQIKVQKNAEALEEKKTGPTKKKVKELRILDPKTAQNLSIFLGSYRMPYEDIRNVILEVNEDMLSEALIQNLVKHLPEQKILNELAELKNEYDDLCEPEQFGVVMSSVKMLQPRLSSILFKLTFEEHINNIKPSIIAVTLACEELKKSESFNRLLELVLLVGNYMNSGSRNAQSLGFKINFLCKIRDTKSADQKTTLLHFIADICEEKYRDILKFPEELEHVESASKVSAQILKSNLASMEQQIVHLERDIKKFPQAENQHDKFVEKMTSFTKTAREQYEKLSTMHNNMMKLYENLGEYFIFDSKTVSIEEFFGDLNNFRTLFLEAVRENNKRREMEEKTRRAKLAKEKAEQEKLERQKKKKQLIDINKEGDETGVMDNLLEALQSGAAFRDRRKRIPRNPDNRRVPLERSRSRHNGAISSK
UniProt P49747, sequence (P49747 whole entry, looked up): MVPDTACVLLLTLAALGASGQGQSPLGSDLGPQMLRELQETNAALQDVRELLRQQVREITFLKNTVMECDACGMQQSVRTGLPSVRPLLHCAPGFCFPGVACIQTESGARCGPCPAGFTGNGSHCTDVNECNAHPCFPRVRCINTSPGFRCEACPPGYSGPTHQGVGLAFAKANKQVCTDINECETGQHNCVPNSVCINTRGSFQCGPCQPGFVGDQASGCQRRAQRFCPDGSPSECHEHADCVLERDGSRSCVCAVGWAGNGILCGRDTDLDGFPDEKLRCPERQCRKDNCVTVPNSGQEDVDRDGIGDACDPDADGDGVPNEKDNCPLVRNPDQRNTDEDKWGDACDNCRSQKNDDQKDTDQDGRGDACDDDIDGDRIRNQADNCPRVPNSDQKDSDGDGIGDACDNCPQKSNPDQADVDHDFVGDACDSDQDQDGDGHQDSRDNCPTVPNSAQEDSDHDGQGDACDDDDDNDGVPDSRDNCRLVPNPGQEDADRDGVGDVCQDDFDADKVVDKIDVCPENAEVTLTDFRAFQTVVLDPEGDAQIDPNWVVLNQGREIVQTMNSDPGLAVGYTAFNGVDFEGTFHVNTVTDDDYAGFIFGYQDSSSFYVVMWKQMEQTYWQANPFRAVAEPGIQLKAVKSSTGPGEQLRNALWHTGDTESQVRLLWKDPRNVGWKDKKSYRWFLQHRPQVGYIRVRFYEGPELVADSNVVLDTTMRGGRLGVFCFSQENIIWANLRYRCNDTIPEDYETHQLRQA
UniProt Q9UBU2, sequence (Q9UBU2 whole entry): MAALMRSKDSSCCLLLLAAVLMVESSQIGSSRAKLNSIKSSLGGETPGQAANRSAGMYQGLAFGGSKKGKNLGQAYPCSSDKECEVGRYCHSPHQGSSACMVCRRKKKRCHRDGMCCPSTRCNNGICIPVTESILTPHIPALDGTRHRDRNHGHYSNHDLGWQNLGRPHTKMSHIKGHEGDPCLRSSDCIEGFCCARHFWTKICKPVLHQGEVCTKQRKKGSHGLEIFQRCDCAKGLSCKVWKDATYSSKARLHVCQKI
UniProt P17844, sequence (P17844 whole entry, looked up): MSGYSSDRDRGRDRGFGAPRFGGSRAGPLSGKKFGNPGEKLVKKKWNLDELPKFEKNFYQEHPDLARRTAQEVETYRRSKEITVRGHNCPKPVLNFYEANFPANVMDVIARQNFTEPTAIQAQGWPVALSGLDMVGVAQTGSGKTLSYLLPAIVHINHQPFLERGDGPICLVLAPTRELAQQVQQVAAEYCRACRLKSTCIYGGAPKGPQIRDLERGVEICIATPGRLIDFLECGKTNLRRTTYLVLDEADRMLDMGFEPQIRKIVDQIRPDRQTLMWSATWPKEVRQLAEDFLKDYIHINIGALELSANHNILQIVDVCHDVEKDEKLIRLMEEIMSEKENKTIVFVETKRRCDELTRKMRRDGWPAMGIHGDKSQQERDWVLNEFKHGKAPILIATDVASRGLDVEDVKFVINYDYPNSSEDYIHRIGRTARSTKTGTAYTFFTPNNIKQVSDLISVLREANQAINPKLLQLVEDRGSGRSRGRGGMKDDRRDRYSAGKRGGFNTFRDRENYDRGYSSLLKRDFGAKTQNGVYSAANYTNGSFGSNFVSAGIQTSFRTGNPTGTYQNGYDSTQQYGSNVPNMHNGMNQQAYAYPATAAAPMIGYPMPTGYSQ
UniProt Q6UXH1, sequence (Q6UXH1 whole entry, looked up): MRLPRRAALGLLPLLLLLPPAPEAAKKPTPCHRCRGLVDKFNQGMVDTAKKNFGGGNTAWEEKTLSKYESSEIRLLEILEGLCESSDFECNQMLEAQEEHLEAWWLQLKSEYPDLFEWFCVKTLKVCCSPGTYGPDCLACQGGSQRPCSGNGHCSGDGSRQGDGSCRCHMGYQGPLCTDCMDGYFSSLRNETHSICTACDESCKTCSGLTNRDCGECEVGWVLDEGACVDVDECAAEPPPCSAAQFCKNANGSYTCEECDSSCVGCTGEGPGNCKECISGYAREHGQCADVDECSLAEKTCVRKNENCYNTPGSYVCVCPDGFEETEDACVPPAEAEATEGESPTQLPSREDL
UniProt Q9UK59, sequence (Q9UK59 whole entry, looked up): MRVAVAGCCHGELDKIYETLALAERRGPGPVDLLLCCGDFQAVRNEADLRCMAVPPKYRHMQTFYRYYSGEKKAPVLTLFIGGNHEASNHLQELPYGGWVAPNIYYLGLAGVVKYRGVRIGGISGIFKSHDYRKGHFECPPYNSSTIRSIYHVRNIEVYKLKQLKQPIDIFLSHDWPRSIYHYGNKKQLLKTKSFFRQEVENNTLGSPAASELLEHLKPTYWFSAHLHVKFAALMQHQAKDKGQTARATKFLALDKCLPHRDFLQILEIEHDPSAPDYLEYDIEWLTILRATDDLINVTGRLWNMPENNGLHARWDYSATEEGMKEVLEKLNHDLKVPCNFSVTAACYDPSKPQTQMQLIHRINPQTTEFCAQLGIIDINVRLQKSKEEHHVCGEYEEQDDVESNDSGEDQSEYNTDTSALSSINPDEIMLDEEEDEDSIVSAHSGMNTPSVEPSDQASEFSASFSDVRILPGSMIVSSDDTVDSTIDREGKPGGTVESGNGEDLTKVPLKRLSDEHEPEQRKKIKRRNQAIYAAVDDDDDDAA
UniProt Q9Y5B0, sequence (Q9Y5B0 whole entry, looked up): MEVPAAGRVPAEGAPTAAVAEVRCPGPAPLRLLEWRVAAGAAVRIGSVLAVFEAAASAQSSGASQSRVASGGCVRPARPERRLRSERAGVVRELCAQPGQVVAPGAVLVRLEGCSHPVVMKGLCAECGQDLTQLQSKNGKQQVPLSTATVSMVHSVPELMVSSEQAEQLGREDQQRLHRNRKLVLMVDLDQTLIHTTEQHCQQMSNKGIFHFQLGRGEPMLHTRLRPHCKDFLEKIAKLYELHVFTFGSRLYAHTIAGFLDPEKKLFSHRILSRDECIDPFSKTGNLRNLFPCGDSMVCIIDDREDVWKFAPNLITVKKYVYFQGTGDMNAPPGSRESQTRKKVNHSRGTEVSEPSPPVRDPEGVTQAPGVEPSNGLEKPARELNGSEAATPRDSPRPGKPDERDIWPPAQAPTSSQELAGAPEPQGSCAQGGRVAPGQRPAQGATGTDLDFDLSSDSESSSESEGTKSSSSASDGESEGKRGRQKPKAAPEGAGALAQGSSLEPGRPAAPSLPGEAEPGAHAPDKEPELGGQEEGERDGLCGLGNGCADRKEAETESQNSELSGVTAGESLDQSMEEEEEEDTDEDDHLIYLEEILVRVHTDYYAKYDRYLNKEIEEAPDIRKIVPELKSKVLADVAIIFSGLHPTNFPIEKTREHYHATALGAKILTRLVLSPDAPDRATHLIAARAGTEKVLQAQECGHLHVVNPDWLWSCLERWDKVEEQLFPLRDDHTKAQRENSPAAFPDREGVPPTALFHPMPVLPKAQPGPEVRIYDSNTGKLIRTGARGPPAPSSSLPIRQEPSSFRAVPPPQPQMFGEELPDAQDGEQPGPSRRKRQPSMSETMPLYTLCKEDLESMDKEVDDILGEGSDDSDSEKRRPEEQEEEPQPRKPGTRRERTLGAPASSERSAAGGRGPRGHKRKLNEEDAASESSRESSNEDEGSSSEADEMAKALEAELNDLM
UniProt P50238, sequence (P50238 whole entry, looked up): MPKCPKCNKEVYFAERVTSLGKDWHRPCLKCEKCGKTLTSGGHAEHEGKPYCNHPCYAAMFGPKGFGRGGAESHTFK
UniProt O14579, sequence (O14579 whole entry, looked up): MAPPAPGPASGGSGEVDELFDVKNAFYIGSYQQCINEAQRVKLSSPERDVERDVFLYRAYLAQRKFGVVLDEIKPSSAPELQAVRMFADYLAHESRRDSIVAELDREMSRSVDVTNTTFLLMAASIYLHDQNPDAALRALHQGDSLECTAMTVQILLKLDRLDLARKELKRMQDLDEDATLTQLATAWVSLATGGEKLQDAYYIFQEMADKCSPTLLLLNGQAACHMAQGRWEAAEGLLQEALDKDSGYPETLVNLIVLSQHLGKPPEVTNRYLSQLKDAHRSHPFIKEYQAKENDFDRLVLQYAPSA

Target	probe-labelled cysteine peptide fold change (10 µM)	probe-labelled cysteine peptide fold change (50 µM)
DDX5_P17844_170_TLSYLLPAIVHINHQPFLERGDGPICLVLAPTR (UniProt P17844)	0.236	0.565
CTNND1_O60716_618_YQEAAPNVANNTGPHAASCFGAK (UniProt O60716)	-0.274	-0.78
CPNE8_Q86YQ8_196_SNEDGSFTICHK (UniProt Q86YQ8)	0.205	0.413
COMP_P49747_371_GDACDDDIDGDR (UniProt P49747)	-1.61	-0.768
DDX59_Q5T1V6_453_LFKPPVLVFVDCK (UniProt Q5T1V6)	-0.33	-1.68
CNOT4_O95628_175_AIQCVNNVVVDGR (UniProt O95628)	-0.0308	-0.303
CMIP_Q8IY22_363_NGCQQPCDR (UniProt Q8IY22)	-0.29	-1.18
DGLUCY_Q7Z3D6_265_APPGCLTPER (UniProt Q7Z3D6)	-0.239	-0.427
DDX24_Q9GZR7_599_SLVFANSISCIK (UniProt Q9GZR7)	0.147	0.498
DDX17_Q92841_319_CTYLVLDEADRMLDMGFEPQIR (UniProt Q92841)	0.023	-0.374
DKK2_Q9UBU2_214_ICKPVLHQGEVCTK (UniProt Q9UBU2)	-0.0653	-0.0474
COPE_O14579_225_CSPTLLLLNGQAACHMAQGR (UniProt O14579)	0.0563	0.158
DCXR_Q7Z4W1_58_ECPGIEPVCVDLGDWEATER (UniProt Q7Z4W1)	0.125	0.231
DDX20_Q9UHI6_98_CGLDLIVQAK (UniProt Q9UHI6)	-0.0986	-0.579
CNBP_P62633_150_CGETGHVAINCSK (UniProt P62633)	-0.103	0.0483
DDX3X_O00571_128_WCDKSDEDDWSK (UniProt O00571)	-0.303	-1.35
CRELD2_Q6UXH1_120_SEYPDLFEWFCVK (UniProt Q6UXH1)	0.199	-0.0635
DHX9_Q08211_608+612_KDKDDDGGEDDDANCNLICGDEYGPETR (UniProt Q08211)	-0.761	-0.243
CTDP1_Q9Y5B0_277_ILSRDECIDPFSK (UniProt Q9Y5B0)	-0.0626	-0.31
DCAF6_Q58WW2_513_GIGSHCK (UniProt Q58WW2)	-0.205	-0.361
DDX27_Q96GQ7_248_ACIPVGLLGK (UniProt Q96GQ7)	0.238	-0.122
DIAPH2_O60879_775_NEYDDLCEPEQFGVVMSSVK (UniProt O60879)	-0.117	0.261
DENND4A_Q7Z401_952_GSADCLPK (UniProt Q7Z401)	-0.312	0.101
DGLUCY_Q7Z3D6_316_GIGHLLCK (UniProt Q7Z3D6)	-0.0414	0.0827
CRIP1_P50238_56_TLTSGGHAEHEGKPYCNHPCYAAMFGPK (UniProt P50238)	-0.447	-1.41
DBR1_Q9UK59_347_VPCNFSVTAACYDPSKPQTQMQLIHR (UniProt Q9UK59)	-0.109	-0.299
